Compound activity deposited in PubChem by National Center for Advancing Translational Sciences (NCATS).
HT1080NT lethal: kills 2HG-producing HT-1080-NT fibrosarcoma cells; 360,000 tested, 1.6% active; HT-1080-NT fibrosarcoma viability, CellTiter-Glo ATP luminescence, 48 h; Potency, µM (top dose mostly 46.1 µM), usual class: cytotoxic;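 note: NT is the 2HG producing partner of a matched IDH1 knockdown line; nearly all actives have a fitted effect of over 55% in size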
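750 cells/well, RPMI + 5% FBS; 2 h settle, compound pin-transfer, 48 h at 37 degrees C. CellTiter-Glo 10 min RT, luminescence. Normalized to DMSO and media-only wells.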
TDP1 cell CPT: DT40-hTDP1 cell growth loss with CPT. 420,000 tested, 12% active. Potency, µM (top dose mostly 46.2 µM), actives largely listed as inhibitors. chicken DT40 Tdp1-/-;hTDP1 cells + 20 nM CPT, ATP luminescence, 48 h; note: nearly all actives have a fitted effect of over 55% in size
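Cell growth measured by CellTiter-Glo luminescence after a minimum 48 h, 37 C compound exposure with 20 nM CPT in Tdp1-knockout DT40 cells stably expressing hTDP1, seeded 400/well; qHTS titration format.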
12-LOX inh: blocks human arachidonate 12S-lipoxygenase; purified 12hLO, xylenol orange hydroperoxide absorbance; Potency, µM (series often up to 108 µM), actives largely listed as inhibitors; 580,000 tested, 1.1% active; AID 1671190; P18054
Target sequence (P18054 whole entry, looked up): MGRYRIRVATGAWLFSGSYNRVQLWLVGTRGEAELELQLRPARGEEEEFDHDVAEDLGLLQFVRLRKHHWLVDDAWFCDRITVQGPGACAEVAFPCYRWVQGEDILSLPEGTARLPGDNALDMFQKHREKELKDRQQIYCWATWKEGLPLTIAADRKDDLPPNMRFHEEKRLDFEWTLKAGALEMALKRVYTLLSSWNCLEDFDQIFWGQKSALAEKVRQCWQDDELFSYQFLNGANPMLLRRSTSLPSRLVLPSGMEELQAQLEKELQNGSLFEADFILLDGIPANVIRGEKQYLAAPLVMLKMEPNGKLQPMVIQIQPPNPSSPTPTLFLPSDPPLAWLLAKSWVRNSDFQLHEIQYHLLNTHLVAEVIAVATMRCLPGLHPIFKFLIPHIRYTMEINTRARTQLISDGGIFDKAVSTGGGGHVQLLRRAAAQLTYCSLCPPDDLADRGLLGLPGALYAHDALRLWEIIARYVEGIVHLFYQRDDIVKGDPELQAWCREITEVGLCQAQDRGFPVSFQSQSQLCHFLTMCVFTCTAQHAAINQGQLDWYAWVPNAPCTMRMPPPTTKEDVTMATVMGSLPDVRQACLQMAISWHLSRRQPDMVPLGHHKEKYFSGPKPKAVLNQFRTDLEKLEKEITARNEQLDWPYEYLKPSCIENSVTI
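Purified human 12hLO at 150 nM in 25 mM Hepes, 0.01% Triton X-100, pH 7.0, preincubated 15 min at room temperature with compound. Reaction started with 40 uM arachidonic acid, 30 min at room temperature. Hydroperoxide measured by Fe-xylenol orange, 573/405 nm absorbance ratio.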
HT1080 IDH1KD tx: HT-1080 IDH1 knockdown cell toxicity (counter line). HT-1080 IDH1 knockdown viability, ATP luminescence, 48 h. Potency, µM (top dose mostly 46.1 µM), usual class: cytotoxic. 360,000 tested, 2% active
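HT-1080-IDH1KD cells (IDH1 knocked down), 750/well in RPMI with 5% FBS, treated with compound 48 h at 37 degrees C. Viability by CellTiter-Glo luminescence, normalised to DMSO and no-cell wells; concentration-response curves classed.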
DT40 TDP1 no CPT: qHTS for Inhibitors of human tyrosyl-DNA phosphodiesterase 1 (TDP1): qHTS in cells in absence of CPT | 420,000 tested, 15% active | DT40 Tdp1-/- hTDP1 cells, no CPT, ATP luminescence, 48 h | Potency, µM (series often up to 46.2 µM), hits mostly inhibitors | AID 686978, 2013; note: nearly all actives have a fitted effect of over 55% in size
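No-CPT arm: Tdp1-/-;hTDP1 DT40 cells (400/well) plus compounds, incubated ≥48 hr at 37 °C. Readout CellTiter-Glo luminescence.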
IL1B secr inh: inhibitors of inflammasome signaling (IL-1 beta secretion). THP-1 LPS/ATP IL-1B secretion, AlphaLISA, 16 h; hits give low values. activity change, % at 57.5 µM. 360,000 tested, 4.7% active. AID 743279; in the data active = activity change below about -50%; inconclusive = mostly about -30% to -49%
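THP-1 cells pretreated 1 hr with compounds (up to 57.5 uM final), then stimulated with LPS (250 ng/mL final) plus ATP (1.25 mM final); secreted IL-1B measured by AlphaLISA after 16 hr, decreased signal indicating inhibition.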
Each line names hits and unclear results; the compound was inactive in the other large screens. Shown is part of a subset that was picked to be rich in hits. Unless noted, calls come from the whole dose curve; as a rule, active = well fitted curve in the direction sought with a large enough effect; inconclusive = small, poorly fitted or top-dose-only effect, or another doubt; inactive = no such curve, though single readings can be large; an effect the other way counts as inactive or inconclusive.

COc1cc([C@@H]2c3cc4c(cc3C(O[C@@H]3O[C@@H]5COC(c6cccs6)O[C@H]5[C@H](O)[C@H]3O)C3COC(=O)[C@@H]32)OCO4)cc(OC)c1O (stereo partly specified)	TDP1 cell CPT 0.012µM, DT40 TDP1 no CPT 0.013µM (no result: HT1080NT lethal, 12-LOX inh, HT1080 IDH1KD tx, IL1B secr inh)
COC(=O)c1ccccc1NC(=O)COC(=O)c1ccco1	none
O=C1CC(c2ccccc2F)Cc2nc(N3CCN(c4cccc(C(F)(F)F)c4)CC3)ncc21 (stereo unspecified)	none (no result: HT1080NT lethal, TDP1 cell CPT, HT1080 IDH1KD tx, DT40 TDP1 no CPT, IL1B secr inh)
O=CN1CCN(C(=O)CCn2c(-c3ccccc3)cc3ccccc32)CC1	none (no result: HT1080NT lethal, TDP1 cell CPT, HT1080 IDH1KD tx, DT40 TDP1 no CPT, IL1B secr inh)
CC(Sc1ccc2ccccc2n1)C(=O)NC1(C#N)CCCCC1 (stereo unspecified)	none (no result: HT1080NT lethal, TDP1 cell CPT, HT1080 IDH1KD tx, DT40 TDP1 no CPT, IL1B secr inh)
O=C(Nc1ccc(Nc2ccccc2)cc1)c1ccccc1	TDP1 cell CPT inconclusive, 12-LOX inh inconclusive, DT40 TDP1 no CPT 21µM
CCN(c1ccc(OC)cc1)S(=O)(=O)c1ccc(-c2cc(C)no2)s1	HT1080NT lethal inconclusive, HT1080 IDH1KD tx inconclusive, DT40 TDP1 no CPT 14.6µM
COc1ccc(S(=O)(=O)N2CCC(C(=O)N[C@@H](C)C(=O)NCc3ccco3)CC2)cc1	none
Cc1ccc2c(C)nc(Nc3nc(C)cc(=O)[nH]3)nc2c1	none (no result: HT1080NT lethal, TDP1 cell CPT, HT1080 IDH1KD tx, DT40 TDP1 no CPT, IL1B secr inh)
Cc1ccccc1C(=O)O/N=C(\N)Cc1cccs1	HT1080NT lethal inconclusive, TDP1 cell CPT inconclusive, HT1080 IDH1KD tx 18µM, IL1B secr inh -61
CCOc1ccccc1NC(=O)c1ccc2c(=O)n3c(nc2c1)CCCCC3	TDP1 cell CPT 16µM, DT40 TDP1 no CPT inconclusive, IL1B secr inh inconclusive
COCCCNc1nc2cc(OC)c(OC)cc2c2nc(-c3ccccc3)nn12	TDP1 cell CPT 14.6µM, DT40 TDP1 no CPT 7.31µM
COc1cccc(-c2c(-c3cc(OC)cc(OC)c3)n(C)c3ccc(-c4cnc(N5CCOCC5)nc4)cc23)c1	HT1080NT lethal inconclusive, TDP1 cell CPT 13µM, DT40 TDP1 no CPT 23µM
CCC(Sc1nc(C)cc(C)n1)C(=O)Nc1nccs1 (stereo unspecified)	none
O=c1[nH]c2ccc(NCc3ccc(F)cc3)cc2[nH]1	DT40 TDP1 no CPT inconclusive
COc1ccc(C(=O)N/N=C/c2cc(Br)ccc2O)cc1OC	HT1080NT lethal inconclusive, TDP1 cell CPT 2.3µM, 12-LOX inh inconclusive, HT1080 IDH1KD tx inconclusive, DT40 TDP1 no CPT 3.3µM
CCOc1ccc(Nc2nc(N3CCCCC3)nc(N3CCCCC3)n2)cc1	DT40 TDP1 no CPT inconclusive
CCC(=O)N1CCN(c2ccc(OC)cc2[N+](=O)[O-])CC1	none
CCOC(=O)c1c(-c2ccc(OC)cc2)csc1/N=C/C1C(=O)CCCC1=O	HT1080NT lethal inconclusive, HT1080 IDH1KD tx 18µM, DT40 TDP1 no CPT inconclusive
Oc1cc(-c2nc3ccccc3s2)cc2c1OCCN(Cc1cccn1-c1ncccn1)C2	DT40 TDP1 no CPT 16.4µM (no result: HT1080NT lethal, HT1080 IDH1KD tx, IL1B secr inh)
CCOC(=O)c1cc(-c2ccc(N3CCOCC3)cc2)nn1-c1ccccc1	TDP1 cell CPT 21µM, DT40 TDP1 no CPT 12µM
CC(C)CC1C(=O)N(Cc2cn(Cc3ccco3)nn2)CCS(=O)(=O)N1Cc1ccc(-c2ccc(Cl)cc2)cc1 (stereo unspecified)	HT1080NT lethal inconclusive, TDP1 cell CPT 18µM, 12-LOX inh inconclusive, HT1080 IDH1KD tx inconclusive, DT40 TDP1 no CPT 13µM, IL1B secr inh -53
COCCNC(=O)c1ccccc1-c1nc(-c2ccccc2OC)no1	none
CCOC(=O)c1c(NC(=O)c2ccc(S(=O)(=O)N3CCOCC3)cc2)sc2c1CC(C)(C)NC2(C)C	TDP1 cell CPT inconclusive, DT40 TDP1 no CPT inconclusive
CN1CC(=O)N(c2ccccc2F)Cc2c(NCC3CCCCC3)ncnc21	none (no result: HT1080NT lethal, TDP1 cell CPT, HT1080 IDH1KD tx, DT40 TDP1 no CPT, IL1B secr inh)
O=C(NC1CCN(Cc2ccccc2)CC1)c1ccccc1C(=O)c1ccc(F)cc1	none (no result: HT1080NT lethal, TDP1 cell CPT, HT1080 IDH1KD tx, DT40 TDP1 no CPT, IL1B secr inh)
COc1ccc(CNC(=O)c2c(C)oc3c2C(=O)c2ccccc2C3=O)cc1	HT1080NT lethal inconclusive, TDP1 cell CPT 8.2µM, 12-LOX inh inconclusive, DT40 TDP1 no CPT 10.3µM
CCCc1noc(-c2ccn3c(CNC(=O)Cc4ccccc4OC)nnc3c2)n1	12-LOX inh 50µM (no result: HT1080NT lethal, TDP1 cell CPT, HT1080 IDH1KD tx, DT40 TDP1 no CPT, IL1B secr inh)
Cn1c(=O)c2c(nc(SCCN3CCCCC3)n2Cc2cccc3ccccc23)n(C)c1=O	none (no result: HT1080NT lethal, TDP1 cell CPT, HT1080 IDH1KD tx, DT40 TDP1 no CPT, IL1B secr inh)
CCOc1ccccc1NC(=O)C(=O)Nc1ccc2nc3n(c(=O)c2c1)CCCCC3	TDP1 cell CPT 23µM, DT40 TDP1 no CPT 18µM (no result: HT1080NT lethal, HT1080 IDH1KD tx, IL1B secr inh)
CCOc1ccc(CNS(=O)(=O)c2ccc(-c3coc(C)n3)cc2)cc1OC	TDP1 cell CPT 7.3µM, DT40 TDP1 no CPT 15µM (no result: HT1080NT lethal, HT1080 IDH1KD tx, IL1B secr inh)
Cc1nn2c(c1-c1ccccc1-c1ccccc1)N(CCC(C)C)CCC2	12-LOX inh 39.8µM (no result: HT1080NT lethal, TDP1 cell CPT, HT1080 IDH1KD tx, DT40 TDP1 no CPT, IL1B secr inh)
CC1=NS(=O)(=O)N(C)C=C1C(=O)OCc1nc(-c2ccc3c(c2)OCO3)no1	none (no result: HT1080NT lethal, TDP1 cell CPT, HT1080 IDH1KD tx, DT40 TDP1 no CPT, IL1B secr inh)
O=c1c(Cl)c(NCc2ccc(F)cc2)cnn1C12CC3CC(CC(C3)C1)C2	TDP1 cell CPT 16µM, DT40 TDP1 no CPT 16µM
COc1ccc(Cc2nn3c(-c4ccccc4Br)nnc3s2)cc1	TDP1 cell CPT inconclusive, DT40 TDP1 no CPT inconclusive, IL1B secr inh -85
Fc1cccc(NCc2ccccc2-c2nnc(-c3ccccc3Cl)o2)c1	TDP1 cell CPT inconclusive, DT40 TDP1 no CPT inconclusive (no result: HT1080NT lethal, HT1080 IDH1KD tx, IL1B secr inh)
